TRPM1 prom inh – MITF TRPM1 promoter inhibition in SK-MEL-5 cells; SK-MEL-5 TRPM1 promoter luciferase, 24 h; inhibition, % at 12.5 µM; 330,000 tested, 0.83% active;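 active means mean inhibition across replicates of 60% or more, whatever share of single replicates reaches that level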
697 NFkB inh – lowers PMA/ionomycin-induced NF-kB signal in 697 B cells; 697 B-cell NF-kB luciferase reporter, 16 h; inhibition, % at 4 µM; 330,000 tested, 0.33% active; in the data active means inhibition above about 35%
LMP1 NFkB inh – Epstein-Barr LMP1 NF-kappaB reporter inhibition | LMP1-induced NF-kappaB luciferase reporter cells, luminescence | inhibition, % at 12.5 µM | 350,000 tested, 0.69% active | AID 504558; in the data active means inhibition above about 41%;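 further: 0% = neutral control wells and 100% = reference inhibitor control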
Shn3 inh set2 – reduces Shn3 3'UTR luciferase signal in osteoblasts | Clone20 osteoblast Shn3 3'UTR firefly luciferase, 24 h | inhibition, % at 12.5 µM | 360,000 tested, 0.52% active;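 active means mean inhibition of at least 75% with every replicate also reaching 75%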;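 further: 0% = median of neutral control wells and 100% = pilot-screen positive control compound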
Gli-Sufu block – Gli-Sufu pathway antagonism. 340,000 tested, 0.74% active. inhibition, % at 5 µM. Sufu-KO-LIGHT fibroblasts, Gli luciferase reporter luminescence;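 active means inhibition above about 55%, limit read from the data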;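 further: 0% = DMSO-treated cells and 100% = wells with medium but no cells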
Jurkat NFkB inh – inhibitors of the PMA/ionomycin-induced NF-kB reporter in Jurkat cells; PMA/ionomycin-induced NF-kB luciferase reporter, luminescence; inhibition, % at 4 µM; 330,000 tested, 0.53% active; AID 435003; in the data active means inhibition above about 50%
Gli antag conf – confirmation of Gli-SUFU pathway antagonists | 2,500 tested, 40% active | Sufu-KO-LIGHT cells, Gli luciferase reporter, luminescence | inhibition, % at 5 µM | shares compounds with Gli-Sufu block;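 active means mean inhibition at 5 µM reaching about 45%, limit read from the data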;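 further: plate controls were DMSO-treated cells for no effect and wells lacking cells for full effect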
Gli cytotox – cytotoxicity counter-screen for Gli-SUFU antagonists; cytotoxicity, % at 5 µM; 2,500 tested, 32% active; Sufu-KO-LIGHT cells cytotoxicity, ATP luminescence; AID 651994; shares compounds with Gli-Sufu block;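 active means mean cytotoxicity at 5 µM above about 25%, limit read from the data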;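 further: cells exposed to compound overnight for roughly 16 to 18 hours; plate controls were DMSO wells with cells for no effect and medium without cells for full effect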
Wnt3a cs – inhibits Wnt3a reporter, counter-screen for Gli-SUFU antagonists; Wnt-LIGHT cells, Wnt3a-driven luciferase reporter, luminescence; inhibition, % at 6.25 µM; shares compounds with Gli-Sufu block; 2,500 tested, 20% active;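 active means mean inhibition above about 25%, limit read from the data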
Starred values were filed as active, the others as inactive; · = no result given. Most compounds without a hit are left out; they make up all but 2.3% or so of the library.

SMILES | TRPM1 prom inh | 697 NFkB inh | LMP1 NFkB inh | Shn3 inh set2 | Gli-Sufu block | Jurkat NFkB inh | Gli antag conf | Gli cytotox | Wnt3a cs
CCC1NC(=O)c2cc3ccccc3cc2-n2c1nc1cc(C)cc(C)c1c2=O (stereo not drawn) | · | · | -8 | 11 | · | · | · | · | ·
COc1ccc(N2CCN(C(=O)c3ccc(Cn4nc(C)c([N+](=O)[O-])c4C)o3)CC2)cc1 | 8 | -8 | -6 | 12 | 90* | 0 | 11 | 27* | -41
COc1cc(-c2cnc3c(NC=O)cc(-c4cccc(NC(C)=O)c4)cn23)cc(OC)c1OC | · | · | · | 21 | · | · | · | · | ·
Cc1cccc(-n2ncc3c2CCCC3NC(=O)Cc2c(C)noc2C)c1C (stereo not drawn) | 13 | -17 | 23 | 76 | 59* | 27 | 29 | 31* | 7
COc1ccc(C2=Nn3c(nnc3-c3ccccc3Cl)SC2)cc1OC1CCOC1 (stereo not drawn) | -4 | -15 | 11 | -12 | -10 | -3 | · | · | ·
CNC(=O)NC(=O)C(C)Oc1ccccc1F (stereo not drawn) | 2 | 18 | 3 | 12 | 4 | -5 | · | · | ·
COc1ccc(C(=O)N2CC(=O)Nc3ccc(C)cc3C2c2ccccc2)cc1 (stereo not drawn) | 0 | 7 | -6 | 9 | 9 | 16 | · | · | ·
CSCC[C@H](NC(=O)COc1ccc(Cl)cc1Cl)c1nc2ccccc2[nH]1 | 7 | -4 | 10 | 19 | 1 | -3 | · | · | ·
CC(=O)N1CC=CC1(CC(C)C)C(=O)NCCc1c[nH]c2ccccc12 (stereo not drawn) | · | -20 | -6 | 3 | 95* | -6 | 26 | -4 | -22
COc1cc(C2C3=C(COC3=O)Oc3cc4c(cc32)OCO4)cc(OC)c1O (stereo not drawn) | 29 | · | -9 | 8 | 50 | · | 67* | 64* | 12
Cc1ccc(S(=O)(=O)N(C)C)cc1NC(=O)CSc1nnc(C2CC2)n1C1CC1 | 12 | -3 | -1 | 3 | 1 | 2 | · | · | ·
COc1ccc(N2CCN(C3CCN(S(=O)(=O)c4ccc(F)cc4)CC3)CC2)cc1 | -9 | -11 | 3 | 1 | -30 | -1 | · | · | ·
O=C1CC(c2ccccc2F)c2cc3c(cc2N1)CCC3 (stereo not drawn) | 33 | -25 | 1 | 22 | 9 | 42 | · | · | ·
COc1ccc(CNS(=O)(=O)c2csc(C(N)=O)c2)cc1OC | -2 | -11 | -3 | -26 | 55* | 0 | 22 | 3 | -25
CCOc1nc(OCC)nc(N2CCC(C)CC2)n1 | -13 | 5 | -5 | 1 | 3 | -2 | · | · | ·
CCN1CCN(c2oc(-c3ccccc3C)nc2S(=O)(=O)c2ccccc2)CC1 | -6 | -40 | -24 | 36 | 52 | -27 | 22 | 2 | -24
CC(C)OC(=O)CSc1nc(N2CCOCC2)c2c(c1C#N)CC(C)(C)OC2 | -6 | -5 | -1 | 0 | 21 | 5 | · | · | ·
CC(=O)c1cccc(NC(=O)CCN2C(=O)C3C4CCC(C4)C3C2=O)c1 (stereo not drawn) | 0 | -13 | 6 | -1 | -10 | -10 | · | · | ·
CCOc1ccccc1N(C)S(=O)(=O)c1ccc2c(c1)CC(C)N2C(=O)C1CC1 (stereo not drawn) | -17 | -20 | -3 | 4 | 60* | 3 | 16 | 12 | -46
O=[N+]([O-])c1ccc(N2CCc3ccccc3C2)nc1 | -21 | 7 | -6 | 3 | -3 | 11 | · | · | ·
CC(Sc1nc2ccccc2[nH]1)C(=O)NC1CCCCC1C (stereo not drawn) | 2 | 13 | 3 | 10 | -13 | -2 | · | · | ·
COc1ccc(C(=O)Nc2cc3c(cc2OC)CCCC3)cc1Br | 3 | -19 | 14 | 23 | 17 | -1 | · | · | ·
CN(C)c1ccc(N/C(N)=N/c2nc(C(F)(F)F)cc(C(F)(F)F)n2)cc1 | -7 | -10 | -9 | 13 | 50 | 0 | 22 | 12 | -21
Clc1ccc(-c2nnnn2-c2ccc(Cl)cc2)cc1 | -11 | -8 | 5 | 16 | -5 | -6 | · | · | ·
Cc1cc(C)c(S(=O)(=O)Nc2cccc(S(=O)(=O)N3CCOCC3)c2)c(C)c1 | 6 | 3 | 0 | 14 | 10 | 21 | · | · | ·
